# Results filed as inconclusive are left out. A number with no mark means an inactive call. Calls of active or inactive are those of the source. The call rests on the fitted dose curve; in most records, active means well fitted cell-killing curve with a large enough effect; inconclusive means small, poorly fitted or top-dose-only effect; inactive means no such curve, though single readings can be large or run the other way.
# Assay: qHTS of pediatric cancer cell lines to identify multiple opportunities for drug repurposing: Primary screen for Saos-2 cells (AID 1347097); further: nearly all actives have a fitted effect of over 40% in size
# Settings: Saos-2 viability, CellTiter-Glo ATP luminescence, 48 h; series mostly up to 46 µM; activity change, negative = cytotoxic: at the top concentration
# From the text: Drug repurposing or repositioning has been offered as a strategy for drug development in oncology programs. This approach has special potential for childhood cancers and other rare or orphan diseases, where the expected return on new drug development has been a disincentive to pharmaceuticals. […] In this project we exploit the poly-pharmacology of drugs to discover new indications via phenotypic screening of a panel of 19 well-characterized cell lines derived from solid tumors seen in children and adolescents. The goal is to identify approved drugs with previously unrecognized anticancer properties that has the potential to reveal new mechanisms and biological processes involved in carcinogenesis or drug resistance. We employed a titration-based paradigm (quantitative high-throughput screening or qHTS), where all compounds were tested at multiple concentrations for their effect on cell viability. Concentration-response curves (CRCs) were derived directly from the primary screen, and both potency and efficacy values were used to identify compounds with robust bioactivity profiles. We screened the NIH Chemical Genomics Center (NCGC) Pharmaceutical Collection (NPC) and Mechanism Interrogation Plate (MIPE) small molecule collections of approved and investigational compounds against these cell lines; and measured metabolically active cells after 48 hours of compound treatment as a proxy for cell viability. […] Assay Submitter: Nathalia J. Martinez, National Center for Advancing Translational Sciences, National Institutes of Health, Rockville, MD, USA; email: natalia.martinez@nih.gov Shen, M et al. Quantitative high-throughput phenotypic screening of pediatric cancer cell lines identifies multiple opportunities for drug repurposing. Oncotarget 2017 Dec 19;9(4):4758-4772. PMID 29435139.
# The cells were obtained from University of North Carolina (UNC), Pediatric Preclinical Testing Program (PPT), and Coriell Institute (CI). qHTS cell viability assay: Cells were assayed in growth media at a density of 500-1,000 cells/well. Five microliters of cells were dispensed into 1,536-well, white, solid-bottom, TC-treated plates (Greiner Bio One) using a multidrop dispenser and incubated at 37 degrees C, 5% CO2, under a humidified atmosphere for 5 hours. Twenty-three nanoliters of compounds and controls (neutral control DMSO or positive control bortezomib at final concentration of 2.3 µM) were subsequently transferred by Kalypsys pintool. For primary screens, the MIPE collection was tested at 11-point dilutions (final concentrations range from 0.78 nM to 46 µM) and the NPC collection at 8-point dilutions (final concentrations range from 0.59 nM to 46 µM). Compounds tested in follow-up screens were assayed at 11-point dilutions. Cells were incubated for 48 hours, followed by addition of 3 µL of CellTiter-Glo (Promega). After a 15 min incubation at room temperature, samples were analyzed for luminescence intensity using a ViewLux High-throughput CCD imager equipped with clear filters.
# On the % scale 0 is the no-effect control and ±100 the full control effect; potency means the concentration at half of the fitted maximal effect.
Compound,Potency,"activity change, negative = cytotoxic"
COC(=O)c1nc(Cl)c(Cl)nc1N,2.37 µM (active),–
CCCCCCCCCCCC(=O)[O][Sn]([CH2]CCC)([CH2]CCC)[O]C(=O)CCCCCCCCCCC,–,-5.64%
CCCCCCCCCCCCCCCCCC(=O)O,–,-2.18%
O=C(OCc1ccccc1)c1ccccc1,–,5.65%
O=C(Nc1ccc(C(=O)O)c(O)c1)c1ccccc1,–,2.7%
COC(=O)Nc1nc2ccc(C(=O)C3CC3)cc2[nH]1,0.841 µM (active),–
Nc1ccc(O)c(C(=O)O)c1,–,-2.2%
COc1ccnc2c1CCCCC2S(=O)c1nc2ccccc2[nH]1 (stereo not given),–,25.8%
Nc1cc(-c2ccncc2)c[nH]c1=O,–,-6.74%
Clc1ccccc1-c1nc(-c2ccncc2)no1,–,-23.9%
Cc1ccc(C(=O)c2ccc(CC(=O)O)n2C)cc1,–,10.2%
CC(N)C(=O)OC(C)(C)Cc1ccc(Cl)cc1 (stereo not given),–,5.72%
Oc1c(Br)cc(Br)c2cccnc12,11.9 µM (active),–
c1ccc2sc(SN3CCOCC3)nc2c1,–,8.62%
CC(C)OC(=O)c1cc(C(=O)OC(C)C)cc([N+](=O)[O-])c1,–,17.3% [at 92.7 µM]
Cc1c(N)c(=O)n(-c2ccccc2)n1C,–,-17.8%
C#C[C@]1(O)CC[C@H]2[C@@H]3CCc4cc(O)ccc4[C@H]3CC[C@@]21C,8.41 µM (active),–
COc1ccc(-c2cc(=S)ss2)cc1,–,-21.2%
N=C(N)N,–,-2.55%
CCCCCCCCCCCCCCCC(=O)OC(C)C,–,14.3%

Compound,Potency,"activity change, negative = cytotoxic"
CC(C(=O)O)c1ccc2c(c1)[nH]c1ccc(Cl)cc12 (stereo not given),–,-27.9%
N=C1N=C(N)c2cc3ccccc3cc21,24.3 µM (active),–
O=C(O)Cc1cccc(-c2cc(CCCCCCc3ccc(O[C@H]4O[C@H](CO)[C@@H](O)[C@H](O)[C@@H]4O)c(-c4cccc(CC(=O)O)c4)c3)ccc2O[C@H]2O[C@H](CO)[C@@H](O)[C@H](O)[C@@H]2O)c1,–,9.71% [at 0.597 µM]
CN1CC(=O)N/C1=N/C(=O)Nc1cccc(Cl)c1,–,-1.32%
Cc1c(Nc2ncccc2C(=O)O)cccc1C(F)(F)F,–,6.94%
CNC(=O)c1c(I)c(NC(=O)CCCCC(=O)Nc2c(I)c(C(=O)O)c(I)c(C(=O)NC)c2I)c(I)c(C(=O)O)c1I,–,-36.5%
COc1cc(NC(C)CCCN)c2ncccc2c1 (stereo not given),23.7 µM (active),–
O=C(/C=C/c1ccccc1)NCCO,–,3.72%
S=c1[nH]c2ccccc2s1,–,34.3% [at 92.7 µM]
CC(=O)c1ccc(OCC(=O)N2CCCCC2)cc1,–,-2.61%
CN1CCN(c2cc3c(nn2)Oc2ccccc2N3C)CC1,–,-14% [at 16.1 µM]
Cc1ccc(O)c(-n2nc3ccccc3n2)c1,–,-27%
Nc1ccc(C(=O)O)c(O)c1,–,23.4%
CCCSc1ccc2nc(NC(=O)OC)[nH]c2c1,4.22 µM (active),–
C[N+]1(C)[C@@H]2CC(OC(=O)[C@H](CO)c3ccccc3)C[C@H]1[C@@H]1O[C@@H]12 (stereo not given in full),–,-4.03%
CC(C(=O)O)c1ccc(C(=O)c2ccccc2)s1 (stereo not given),–,-14.9%
CCCCC1C(=O)N(c2ccccc2)N(c2ccc(O)cc2)C1=O (stereo not given),16.8 µM (active),–
CCC1C(=O)OCC1Cc1cncn1C (stereo not given),–,7.39%
Cc1[nH]cnc1CN1CCc2c(c3ccccc3n2C)C1=O,–,2.77%
COc1cccc2c1C(=O)c1c(O)c3c(c(O)c1C2=O)C[C@@](O)(C(=O)CO)C[C@@H]3O[C@H]1C[C@H](N)[C@H](O[C@@H]2CCCCO2)[C@H](C)O1,2.66 µM (active),–
